Rows were chosen to be rich in hits. Some 4.6% of all compounds tested hit in one or more screens of this group.
NLRP3 yeast inh: blocks the NALP3 inflammasome reconstituted in yeast; Yeast reconstituted NLRP3/ASC/caspase-1, beta-gal luminescence, 24 h; inhibition, % at 10 µM; hit rate 0.39% among 330,000; AID 2825;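 active = inhibition of 50% or more; inactive = inhibition below 50%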;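 note: plate controls were induced DMSO wells for no effect and uninduced yeast grown without galactose for full effect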
TIM10 inh: inhibits growth of TIM10 yeast strain. S. cerevisiae TIM10 strain growth, BacTiter-Glo luminescence, 24 h. inhibition, % at 10 µM. hit rate 1.4% among 330,000. AID 463195;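 active = inhibition of 40% or more at the single tested concentration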;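 note: wild-type TIM10 isogenic control strain grown at permissive 25 °C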
SKKanGAS inh: inhibitors of SKKanGAS S. pyogenes growth in kanamycin (SK-promoter or general growth effect) | AID 1662 | hit rate 1.3% among 300,000 | BacTiter-Glo, 6 h | inhibition, % at 7.5 µM;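 active = mean replicate score, as percent of positive control median, at least 50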;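 note: strain carries kanamycin resistance gene driven by streptokinase promoter and grows in 40 µg/ml kanamycin; loss of luminescence reflects streptokinase promoter inhibition or plain growth inhibition; 0% = median of DMSO wells and 100% = positive control at its reference dose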
tim10-1 inh: tim10-1 yeast growth inhibition; S. cerevisiae tim10-1 ts strain growth, BacTiter-Glo, 24 h; inhibition, % at 20 µM; hit rate 2.2% among 330,000;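 active = inhibition of at least 40%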;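 note: mutant grown at 25 °C; 0% = DMSO wells with yeast and 100% = wells holding no yeast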
tim23-1 inh: growth inhibitors of tim23-1 mutant yeast. S. cerevisiae tim23-1 growth, BacTiter-Glo luminescence, 24 h. inhibition, % at 20 µM. hit rate 1.3% among 330,000. AID 463212;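 active = growth inhibition of the mutant yeast at or above 50%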;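 note: temperature-sensitive mutant grown at 25 °C; plate controls were DMSO-treated mutant yeast for no effect and medium wells lacking yeast for full effect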
PfHsp90 yeast 2: reduces growth (ATP signal) of yeast expressing P. falciparum Hsp90. inhibition, % at 9.4 µM. AID 504621. S. cerevisiae expressing PfHsp90, BacTiter-Glo ATP, 48 h; yeast lacking PDR1 and PDR3 efflux regulators. hit rate 0.32% among 310,000;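 active = every replicate shows inhibition above about 80%, whatever the replicate mean, limit read from the data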;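 note: 0% = DMSO neutral controls and 100% = 20 µM radicicol positive controls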
tim10-1 conf: confirmation of tim10-1 mutant yeast growth inhibitors. shares compounds with tim10-1 inh. S. cerevisiae tim10-1 ts strain growth, BacTiter-Glo, 24 h. inhibition, % at 20 µM. hit rate 56% among 7,400;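 active = inhibition of yeast growth at or above a set limit in either of two repeat tests at 20 µM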;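 note: tim10-1 mutant grown at permissive 25 °C to find synthetic lethal compounds; 0% = DMSO yeast wells and 100% = medium wells without yeast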
TIM10 conf: confirmation of TIM10 yeast growth inhibitors. AID 463215. shares compounds with TIM10 inh. S. cerevisiae tim10 strain growth, BacTiter-Glo luminescence, 24 h. hit rate 63% among 4,600. inhibition, % at 10 µM;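 active = inhibition of yeast growth at or above a set limit in either of two replicates at 10 µM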;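 note: this counterscreen used the strain with wild-type TIM10; 0% = yeast with DMSO and 100% = medium wells lacking yeast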
tim23-1 conf: tim23-1 yeast growth inhibition, confirmed; shares compounds with tim23-1 inh; S. cerevisiae tim23-1 growth, BacTiter-Glo luminescence, 24 h; inhibition, % at 20 µM; hit rate 83% among 4,400; AID 463218;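 active = inhibition above about 39% in either of two replicate wells at 20 µM, limit read from the data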;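 note: temperature-sensitive tim23-1 mutant grown at 25 °C; 0% = DMSO wells with yeast and 100% = medium wells without yeast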
An asterisk follows results filed as active; . = no result given.

SMILES	NLRP3 yeast inh	TIM10 inh	SKKanGAS inh	tim10-1 inh	tim23-1 inh	PfHsp90 yeast 2	tim10-1 conf	TIM10 conf	tim23-1 conf
CCOc1cc(/C=C2\CN(C)C/C(=C\c3ccc(O)c(OCC)c3)C2=O)ccc1O	15	31	20	58*	52*	7	47*	.	62*
Cc1ccccc1C(=O)O/N=C(\N)Cc1cccs1	23	90*	-6	67*	77*	-33	70*	69*	80*
NC(=O)c1cc2cc([N+](=O)[O-])ccc2oc1=O	14	-20	-4	-8	4	25	.	.	.
COc1ccc(OC)c2sc(N3CCN(C(=O)c4ccc([N+](=O)[O-])s4)CC3)nc12	8	-87	2	34	-54	41	.	.	.
COc1ccccc1CNS(=O)(=O)c1c(C)[nH]c(C)c1C(=O)N1CCCC1	-4	5	-3	-13	-14	-7	.	.	.
CCOc1ccc(/C=N/NC(=O)c2[nH]ncc2Br)c(O)c1	31	59*	-8	52*	78*	6	30*	37*	78*
COc1cc(C)c(Br)cc1S(=O)(=O)NCCN1CCOCC1	24	-2	-3	12	13	11	.	.	.
CN(C)Cc1c(C(=O)N/N=C/c2cccc(OCc3ccc(F)cc3)c2)nnn1-c1nonc1N	11	-13	1	-11	-14	-5	.	.	.
CC(Nc1nc(-c2ccccc2)nc2ccccc12)c1ccccc1 (configuration not stated)	19	29	7	44*	58*	13	-27	.	33
COc1ccccc1OCCNC(=O)c1ccc(C(C)(C)C)cc1	-6	33	-7	29	40	2	.	.	.
CCOc1ccc(N2CC(C(=O)N3CCc4ccccc43)CC2=O)cc1 (configuration not stated)	26	-11	-21	15	10	10	.	.	.
Cc1ccc2c(c1)N=C(c1ccccc1)CC(C(Cl)Cl)=N2	25	60*	10	60*	74*	8	48*	56*	67*
COc1ccc(C(=O)NC(=S)NC(C)(C)C)cc1Br	35	60*	0	40*	64*	6	47*	53*	77*
COc1ccc(Nc2nc(-c3ccccc3)nc3ccccc23)cc1	25	39	17	52*	67*	-9	40*	.	63*
CC(=O)/C=C/c1ccc2ccccc2n1	33	59*	-11	65*	71*	-3	65*	60*	82*
CN(C(=O)COC(=O)c1ccc2c(c1)OCO2)c1c(N)n(Cc2ccccc2)c(=O)[nH]c1=O	4	-1	-1	2	-2	-2	.	.	.
O=[N+]([O-])c1cccc(-c2csc(Nc3ccccc3)n2)c1	0	64*	.	50*	86*	-11	59*	66*	67*
O=c1nc2s/c(=C\c3ccco3)c(=O)n2nc1Cc1ccc(F)cc1	11	78*	8	71*	53*	0	76*	80*	-8
CCN(CC(=O)Nc1ccc(NC(C)=O)cc1)C(=O)CN1C(=O)C2CCCCC2C1=O (configuration not stated)	5	6	.	-3	-8	-2	.	.	.
Oc1ccc(Cl)cc1/C=N/c1nccs1	16	30	-5	45*	55*	4	44*	.	30
CC(NCC(=O)Nc1ccccc1C(=O)NC1CC1)c1ccco1 (configuration not stated)	2	-1	.	-2	-4	4	.	.	.
CC[C@@H]1C/C=C\Cc2ccccc2[C@H](C(=O)C[C@@H](O)CC(C)=O)OC1=O	-10	39	.	54*	52*	-8	53*	.	49*
CCC(=O)NC(c1ccc(OC)cc1)c1cc(Cl)c2cccnc2c1O (configuration not stated)	14	37	40	20	37	52	.	.	.
O=C(N/N=C/c1ccco1)c1ccc(Br)o1	5	-21	-10	-32	-4	-6	.	.	.
O=C(NCCc1ccccc1)C(=S)N1CCCCC1	7	7	2	12	-3	.	.	.	.
SMILES	NLRP3 yeast inh	TIM10 inh	SKKanGAS inh	tim10-1 inh	tim23-1 inh	PfHsp90 yeast 2	tim10-1 conf	TIM10 conf	tim23-1 conf
CN(C)CCN(C(=O)c1ccc2ccccc2c1)c1nc2ccc(F)cc2s1	1	9	-5	28	27	3	.	.	.
O=C(NC(=S)Nc1cccc2cc(O)ccc12)c1ccccc1Br	37	15	17	46*	51*	5	21	.	49*
O=C(OCCNc1ncc(C(F)(F)F)cc1Cl)c1ccc(S(=O)(=O)N2CCOCC2)cc1	8	21	-2	20	19	8	.	.	.
CC[n+]1c(/C=C2\C=C(C)CC(C)C2)sc2ccccc21 (configuration not stated)	-2	22	-2	30	35	-7	.	.	.
CC(=O)N1N=C(c2ccc(Cl)cc2)CC1c1ccco1 (configuration not stated)	18	-5	2	17	24	1	.	.	.
Cc1cccc[n+]1CCCCCCCCCC[n+]1ccccc1C	14	46*	-14	52*	50	-15	70*	47*	.
OCCCNc1nc(-c2ccc(Br)cc2)nnc1-c1ccc(Cl)cc1	6	12	24	42*	54*	40	31*	.	59*
CC(CCC(=O)NN)C1CCC2C3CCC4CC(O)CCC4(C)C3CCC12C (configuration not stated)	.	.	.	.	.	5	.	.	.
[O-][n+]1c2c(c3c4non(O)c4ccc31)CCCC2	27	61*	1	70*	63*	-11	70*	52*	64*

Screens deposited in PubChem BioAssay by several laboratories.
